# Test results as given in PubChem BioAssay AID1851 (National Center for Advancing Translational Sciences (NCATS), 2009).
# Where “and” joins values, the source holds several entries; their conditions need not be identical. Equal values may be shown once. About 2,600 (16%) of roughly 16,000 compounds were called active. About 20% were inconclusive and are not listed. Calls follow the shape of the dose curve; as a rule, active = well fitted curve in the direction sought with a large enough effect; inconclusive = small, poorly fitted or top-dose-only effect, or effect the other way; inactive = no such curve, though single readings can be large or run the other way. The list is a sample of the results.
# Target: Cytochrome P450 2D6 (Homo sapiens) (UniProt P10635)
# Sequence (P10635 whole entry, looked up): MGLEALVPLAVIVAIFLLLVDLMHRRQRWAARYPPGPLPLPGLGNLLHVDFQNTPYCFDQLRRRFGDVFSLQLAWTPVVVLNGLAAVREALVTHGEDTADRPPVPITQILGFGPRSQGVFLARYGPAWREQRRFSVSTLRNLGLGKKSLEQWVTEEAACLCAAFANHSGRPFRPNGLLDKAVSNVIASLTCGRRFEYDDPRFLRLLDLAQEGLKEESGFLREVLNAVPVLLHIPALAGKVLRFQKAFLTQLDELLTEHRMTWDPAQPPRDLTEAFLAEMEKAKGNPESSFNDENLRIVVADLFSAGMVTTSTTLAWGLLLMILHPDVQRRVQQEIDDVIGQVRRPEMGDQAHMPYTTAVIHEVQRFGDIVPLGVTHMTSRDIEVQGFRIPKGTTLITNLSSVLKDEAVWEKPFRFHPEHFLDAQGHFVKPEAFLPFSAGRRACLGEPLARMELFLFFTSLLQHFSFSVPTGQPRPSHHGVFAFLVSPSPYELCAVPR
# Assay: Cytochrome panel assay with activity outcomes
# Conditions: recombinant CYP, pro-luciferin dealkylation, luminescence, p450-cyp2d6; series mostly up to 57.1 µM
# % is scaled to controls: 0 for no effect and ±100 for the full control effect.
SMILES,AC50,"activity, negative = inhibition"
O[C@@H]1[C@@H](OCc2ccccc2)OC[C@H](O)[C@@H]1O,–,0.194% [at 11.4 µM] (inactive)
CC(=O)NC1=NC(=O)C(C)S1 (stereo not given),inactive,–
C/C(=N\N=C1\NC(=O)CC(C(=O)O)S1)c1cccs1 (stereo not given),inactive,–
COCCCNC(=O)CCC(=O)Nc1ccc2nc(N3CCOCC3)cc(C)c2c1,inactive,–
O=C(c1ccc2c(c1)N(Cc1ccccc1)C(=O)CS2)N1CCOCC1,inactive,–
CCOc1cccc(C2C(C(=O)c3ccc(C)o3)=C(O)C(=O)N2Cc2ccncc2)c1 (stereo not given),inactive,–
Cc1cc2ccccn2c1C(=O)c1ccc(Cl)cc1,17.8 µM (active),–
Nc1nc(-c2cccc([N+](=O)[O-])c2)cc(-c2cc(-c3cccc([N+](=O)[O-])c3)nc(N)n2)n1,–,-5.72% [at 11.4 µM] (inactive)
COc1ccc(-c2nc3cnc(N4CCN(C)CC4)nc3n(C)c2=O)cc1,inactive,–
O=C(Nc1nnc(SCc2ccc(Cl)cc2)s1)c1ccco1,inactive,–
CC[C@H](C(=O)c1cccs1)C(O)(C(F)(F)F)C(F)(F)F,3.16 µM (active),–
Cc1nn(C(=O)c2ccco2)c(C)c1Sc1ccc(Br)cc1,inactive,–
COc1ccc(Oc2c(C=O)c3ccccc3n2C)cc1,inactive,–
CCNc1ncc2nc(CCc3ccccc3)c(=O)n(Cc3cccc(OC)c3)c2n1,inactive,–
O=C(O)CNC(=O)[C@@H](CS)Cc1ccccc1,inactive,–
CCC(CC)C(=O)NCCN1CCN(C(=O)C(CC)CC)CC1,inactive,–
CCOC(=O)c1ccc(NC(=O)COc2ccccc2OC)cc1,inactive,–
CC1=CC(=O)N(c2cccc(C(F)(F)F)c2)C1c1ccc(Cl)cc1 (stereo not given),2.51 µM (active),–
CCCn1nc2cc(C(=O)NCCCCc3ccccc3)ccc2c1OCC,7.94 µM (active),–
O=C(O)CP(=O)(O)O,inactive,–
CN(CCCNC(=O)c1ccc(/C=N/O)nc1)CCCN(C)Cc1ccccc1,2.82 µM (active),–
O=C(Nc1ccccc1Cl)c1ccccc1Cl,inactive,–
COCCNc1nc(-c2ccccc2Cl)nc2ccccc12,inactive,–
CCOC(=O)C1=C(c2ccccc2)N=c2s/c(=C\c3cccc(O)c3)c(=O)n2C1c1cccs1 (stereo not given),3.16 µM (active),–
CCCc1nnc(SCC(=O)N2CCCCC2C)n1CCCOC (stereo not given),inactive,–

SMILES,AC50,"activity, negative = inhibition"
O=C(O)c1cccc(N2CCCC2=O)c1,0.251 µM (active),–
CN1CCN(c2ccc([N+](=O)[O-])cc2S(=O)(=O)N2CCOCC2)CC1,inactive,–
COc1cccc(-c2cc(C(F)(F)F)nc(N3CCCCC3)n2)c1,inactive,–
Cc1nnc(S(=O)(=O)c2ccc(N=Nc3c(N)nc(N)nc3N)cc2)s1,–,18% [at 11.4 µM] (inactive)
Cc1ccc(C(=O)COC(=O)c2ccc3c(c2)C(=O)N(c2cccc4ncccc24)C3=O)cc1C,inactive,–
CC(=O)O[C@]1(C(C)=O)CC[C@@H]2[C@@H]3C=C(C)C4=CC(=O)CC[C@@]4(C)[C@H]3CC[C@]21C,inactive,–
COc1ccc(S(=O)(=O)N2CCc3ccccc3C2)cc1OC,inactive,–
COc1ccccc1CN1CCC2(CCNCC2)CC1,0.0316 µM (active),–
COc1ncc2nc(C)c(=O)n(CCC#N)c2n1,inactive,–
O=C(O)CCC(=O)N1CCC[C@H]1C(=O)O,inactive,–
NCCCCCCNS(=O)(=O)c1cccc2c(Cl)cccc12,12.6 µM (active),–
CCCCN(CCCC)CCCOC(=O)c1ccc(N)cc1,0.00631 µM (active),–
COCCCNC(=O)/C=C/c1cccc(Cl)c1,inactive,–
CN(C)c1ccc(-c2cc(NCc3ccccc3)ncn2)cc1,inactive,–
Cc1cc(C)n(C(=O)CCCCCCCCC(=O)n2nc(C)cc2C)n1,inactive,–
CCO/C([O-])=N/c1c[n+](N2CCOCC2)no1,inactive,–
CC(C)(C)c1nc(SCC(=O)Nc2ccc3c(c2)OCCO3)c2ccccc2n1,inactive,–
Cc1ccccc1-c1nccc(NCc2cccs2)n1,2.51 µM (active),–
COc1ccccc1N1CCN(CCCCNS(=O)(=O)c2cccc3c(N(C)C)cccc23)CC1,15.8 µM (active),–
COc1ccc(-c2nc(CSCC(=O)NCC3CCCO3)c(C)o2)cc1OC (stereo not given),inactive,–
c1ccc(-c2nc(-c3cccs3)[nH]c2-c2ccccc2)cc1,inactive,–
CC(=O)Nc1ccc2nc(C3CCCCC3)[nH]c2c1,12.6 µM (active),–
COc1ccc(C(=S)Nc2ccccc2)cc1,inactive,–
CCOc1cc(NC(=S)Nc2ccccc2)c(OCC)cc1NC(=O)c1ccc(OC)cc1,inactive,–
C[C@]1(OC(=O)/C=C\c2ccccc2)C[C@@H](O)[C@@]2(O)C=CO[C@@H](O[C@H]3O[C@@H](CO)[C@@H](O)[C@@H](O)[C@@H]3O)[C@H]21,–,-1.82% [at 25.6 µM] (inactive)

SMILES,AC50,"activity, negative = inhibition"
C[C@@]12C(=O)OC(=O)[C@]1(C)[C@H]1CC[C@@H]2O1,inactive,–
Cc1cc(N)c2cc(NC(=O)Nc3ccc4nc(C)cc(N)c4c3)ccc2n1,–,7.45% [at 11.4 µM] (inactive)
N/C(=N\O)C1COc2ccccc2O1 (stereo not given),inactive,–
Cc1nnc(SCC2=C(C(=O)O)N3C(=O)[C@@H](NC(=O)Cn4cnnn4)[C@@H]3SC2)s1,inactive,–
O=C(NC1CCCCC1)C(c1cccs1)N(Cc1cccs1)C(=O)c1ccco1 (stereo not given),17.8 µM (active),–
COc1ccc(NC(=O)Cn2cccc2)c(OC)c1,inactive,–
OCCN(C=NC1=NN(c2cccc(C(F)(F)F)c2)CC1)CCO,inactive,–
CCOc1cc(CNCCc2ccc(S(N)(=O)=O)cc2)ccc1OCc1ccc(Cl)cc1,8.91 µM (active),–
CO[C@@H]1COC(=O)C/C=C\[C@@H](C)COC(=O)[C@H](COCc2ccccc2)NC(=O)C/C=C\[C@H]1C,–,10.2% [at 11.4 µM] (inactive)
CCCC(=O)N1CCN(c2ccc(NC(=O)c3ccc(OCC)c([N+](=O)[O-])c3)cc2)CC1,inactive,–
C[C@@H](C(=O)Nc1ccc2ccccc2c1)[C@H]1C[C@]1(C)[C@H](NS(=O)(=O)c1ccc2ccccc2c1)c1ccccc1,3.16 µM (active),–
Cc1ccc(Oc2nn[nH]n2)cc1,inactive,–
O=C(c1ccncc1)N1CCC[C@@]2(CCN(c3ccccc3)C2)C1,inactive,–
COc1cc(C2NC(=O)NC(O)(C(F)(F)F)C2C(=O)c2ccc(Cl)cc2)ccc1O (stereo not given),inactive,–
NC(=O)c1cc[n+](CC2=C(C(=O)[O-])N3C(=O)[C@@H](NC(=O)Cc4cccs4)[C@@H]3SC2)cc1,inactive,–
Cn1nnnc1SCc1ccccc1[N+](=O)[O-],inactive,–
COc1ccc(N(C)C(=O)c2ccc3nc(-c4ccccc4)c(-c4ccccc4)nc3c2)cc1,inactive,–
O=C(c1cccc(F)c1)N1CCC2(CC1)CCN(c1ccccc1)CC2,inactive,–
O=C1[C@H]2O[C@@H]2[C@@H](O)[C@H]2[C@H]1CCn1c(=O)n(Cc3cc4c(cc3Cl)OCO4)c(=O)n12,–,-11.5% [at 11.4 µM] (inactive)
Cn1cc(C(=O)OCC2CCN(CCNS(C)(=O)=O)CC2)c2ccccc21,inactive,–
Oc1ccc(-c2[nH]ncc2-c2ccc(Cl)cc2)c(O)c1,8.91 µM (active),–
CCOc1cc(/C=N/NC(=O)COc2cccc(C)c2)ccc1OC(=O)c1cccs1,inactive,–
CCCCC(=O)NC(Nc1cc(C)ccn1)(C(=O)OCC)C(F)(F)F (stereo not given),inactive,–
Cc1cc(C)c(C#N)c(OCC(=O)c2ccc(Br)cc2)n1,inactive,–
CCOc1nc(N2CCCCC2)nc(-n2cc(-c3ccccc3)nn2)n1,inactive,–

SMILES,AC50,"activity, negative = inhibition"
Cc1ccc(NC(=S)N2CCN(CCN3C(=O)c4cccc5cccc(c45)C3=O)CC2)cc1,inactive,–
COc1cc2c(cc1OC)-c1cc(NCc3ccccn3)nc(=O)n1CC2,inactive,–
CC(=O)c1ccc(-n2nnnc2SCC(=O)Nc2cccc(NC(=O)c3ccco3)c2)cc1,inactive,–
CCOC(=O)c1c(NC(=O)CSc2nnc(C)s2)sc2c1CCCCC2,7.94 µM (active),–
O=c1c2ccccc2nc2n1C(CSc1ccc(F)cc1)CN2 (stereo not given),inactive,–
Cc1cc(C(=O)CSc2nnc(N)s2)c(C)n1CCc1ccc(F)cc1,7.08 µM (active),–
CCCCN=C1N/C(=C\c2ccco2)C(=O)N1c1ccccc1,inactive,–
O=c1onc2n1-c1cc(Br)ccc1OC2,inactive,–
COc1ccc(-c2nc(C#N)c(N3CCC(C(N)=O)CC3)o2)cc1OC,inactive,–
CCC(=O)Nc1ccc(C(=O)CSc2nnc(-c3ccc(O)cc3)n2CC2CCCO2)cc1OC (stereo not given),inactive,–
CC(C)(C)c1ccc(OCC(=O)O)c(Cl)c1,–,12.8% [at 11.4 µM] (inactive)
CN(C)CC/C=C1\c2ccccc2Sc2ccc(Cl)cc21,2.51 µM (active),–
CC(C)(C)n1nc(-c2ccc(Cl)cc2)c2c(N)ncnc21,inactive,–
COc1ccc(-n2c(=O)cnc3cnc(N4CCNCC4)nc32)cc1,inactive,–
Cc1cccc(NC(=S)N(CCc2nc3cc(C)c(C)cc3[nH]2)Cc2cccnc2)c1,3.16 µM (active),–
COc1ccc(-c2nc3cnc(N4CCN(C)CC4)nc3n(C3CC3)c2=O)cc1,inactive,–
N/C(=N\OC(=O)Cc1ccc(-c2ccccc2)cc1)c1cccc([N+](=O)[O-])c1,inactive,–
Oc1c(Cl)cc(C(c2cc(Cl)c(O)c(Cl)c2)C(c2cc(Cl)c(O)c(Cl)c2)c2cc(Cl)c(O)c(Cl)c2)cc1Cl,–,-3.64% [at 11.4 µM] (inactive)
CCOc1cc(CC(=O)N[C@@H](CC(C)C)c2ccccc2N2CCCCC2)ccc1C(=O)O,inactive,–
CCc1nnc(NC(=O)CSc2ncnc3c2cnn3-c2ccc(OC)cc2)s1,inactive,–
N=c1ccn2c(n1)O[C@H]1[C@@H](OP(=O)(O)O)[C@H](CO)O[C@H]12,–,10.3% [at 11.4 µM] (inactive)
Clc1ccc(-c2nnc(-c3cccc4ccccc34)o2)cc1Cl,–,17.5% [at 11.4 µM] (inactive)
Cn1c(=O)c2[nH]c(-c3ccccc3)nc2n(C)c1=O,inactive,–
CCOC(=O)C(C)n1cnc2c(oc3ccccc32)c1=O (stereo not given),inactive,–
COc1ccccc1N1CCN(C[C@@H](O)COc2cccc3ccccc23)CC1,794 nM (active) and 316 nM (active) and 126 nM (active),–
